Measured values reported in the supplement of paper PMC10849652.
Targets with a hit are over-represented here; the source holds about 8,800 in all. About 0.5% of all pairs of compound and target were hits. Values without a mark were called inactive.

Columns and labels:
Assay in all cases: log2 fold change, soluble protein after heating vs DMSO (PISA); higher = thermal stabilisation; K562 lysate, 10 uM; active = over 0.2 and 3.5 SD of the protein, either way, in both replicates (recomputed)
lapatinib = compound: CS(=O)(=O)CCNCc1ccc(-c2ccc3ncnc(Nc4ccc(OCc5cccc(F)c5)c(Cl)c4)c3c2)o1 [lapatinib]
How it was run: (§1)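 K562 pellets were dounce-homogenised in PBS pH 7.4 containing 1 mM MgCl2, and the crude extract, at 1 mg/mL protein, was exposed to 10 μM compound for 30 min. Aliquots were heated for 3 min across 48°C-58°C, pooled, brought to 0.5% NP-40 at 4°C and spun at 21,000xg for 90 min, with the supernatant taken as soluble protein. TMTpro 16plex LC-MS/MS with equalised channel sums quantified that protein. Values are log-two fold changes in thermal stability relative to solvent controls, taken from duplicates.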

pictilisib = compound: CS(=O)(=O)N1CCN(Cc2cc3nc(-c4cccc5[nH]ncc45)nc(N4CCOCC4)c3s2)CC1 [pictilisib]
How it was run: as §1

crizotinib = compound: C[C@@H](Oc1cc(-c2cnn(C3CCNCC3)c2)cnc1N)c1c(Cl)ccc(F)c1Cl [crizotinib]
How it was run: as §1

[1] = compound: C[C@H](C1=CC=C(C=C1)C(=O)NC2=C3C=CNC3=NC=C2)N
How it was run: as §1

duvelisib = compound: C[C@H](Nc1ncnc2nc[nH]c12)c1cc2cccc(Cl)c2c(=O)n1-c1ccccc1 [duvelisib]
How it was run: as §1

gandotinib = compound: Cc1cc(Nc2cc(CN3CCOCC3)c3nc(C)c(Cc4ccc(Cl)cc4F)n3n2)n[nH]1 [gandotinib]
How it was run: as §1

tozasertib = compound: Cc1cc(Nc2cc(N3CCN(C)CC3)nc(Sc3ccc(NC(=O)C4CC4)cc3)n2)n[nH]1 [tozasertib]
How it was run: as §1

doramapimod = compound: Cc1ccc(-n2nc(C(C)(C)C)cc2NC(=O)Nc2ccc(OCCN3CCOCC3)c3ccccc23)cc1 [doramapimod]
How it was run: as §1

bafetinib = compound: Cc1ccc(NC(=O)c2ccc(CN3CC[C@H](N(C)C)C3)c(C(F)(F)F)c2)cc1Nc1nccc(-c2cncnc2)n1 [bafetinib]
How it was run: as §1

[2] = compound: Cc1cccc(CC(=O)N2CCc3c2ccc(-c2cn(C)c4ncnc(N)c24)c3F)n1
How it was run: as §1

nilotinib = compound: Cc1cn(-c2cc(NC(=O)c3ccc(C)c(Nc4nccc(-c5cccnc5)n4)c3)cc(C(F)(F)F)c2)cn1 [nilotinib]
How it was run: as §1

[3] = compound: Cc1nc(Nc2n[nH]c3c2CN(C(=O)N[C@H](CN(C)C)c2ccccc2)C3(C)C)c2sccc2n1
How it was run: as §1

dasatinib = compound: Cc1nc(Nc2ncc(C(=O)Nc3c(C)cccc3Cl)s2)cc(N2CCN(CCO)CC2)n1 [dasatinib]
How it was run: as §1

[4] = compound: Cc1ncc(-c2ccnc(Nc3ccc(S(C)(=O)=O)cc3)n2)n1C(C)C
How it was run: as §1

[5] = compound: Cn1cc(-c2ccc3c(c2)CCN3C(=O)Cc2cccc(C(F)(F)F)c2)c2c(N)ncnc21
How it was run: as §1

quisinostat = compound: Cn1cc(CNCC2CCN(c3ncc(C(=O)NO)cn3)CC2)c2ccccc21 [quisinostat]
How it was run: as §1

tipifarnib = compound: Cn1cncc1[C@@](N)(c1ccc(Cl)cc1)c1ccc2c(c1)c(-c1cccc(Cl)c1)cc(=O)n2C [tipifarnib]
How it was run: as §1

[6] = compound: NC(=O)Nc1cc(-c2cccc(F)c2)sc1C(=O)N[C@H]1CCCNC1
How it was run: as §1

[7] = compound: NC(=O)c1cnc(N[C@@H]2CCCC[C@@H]2N)nc1Nc1cccc(-n2nccn2)c1
How it was run: as §1

[8] = compound: NC1(c2ccc(-c3nc4ccn5c(=O)[nH]nc5c4cc3-c3ccccc3)cc2)CCC1
How it was run: as §1

UniProt Q9HBR0, sequence (Q9HBR0 whole entry, looked up): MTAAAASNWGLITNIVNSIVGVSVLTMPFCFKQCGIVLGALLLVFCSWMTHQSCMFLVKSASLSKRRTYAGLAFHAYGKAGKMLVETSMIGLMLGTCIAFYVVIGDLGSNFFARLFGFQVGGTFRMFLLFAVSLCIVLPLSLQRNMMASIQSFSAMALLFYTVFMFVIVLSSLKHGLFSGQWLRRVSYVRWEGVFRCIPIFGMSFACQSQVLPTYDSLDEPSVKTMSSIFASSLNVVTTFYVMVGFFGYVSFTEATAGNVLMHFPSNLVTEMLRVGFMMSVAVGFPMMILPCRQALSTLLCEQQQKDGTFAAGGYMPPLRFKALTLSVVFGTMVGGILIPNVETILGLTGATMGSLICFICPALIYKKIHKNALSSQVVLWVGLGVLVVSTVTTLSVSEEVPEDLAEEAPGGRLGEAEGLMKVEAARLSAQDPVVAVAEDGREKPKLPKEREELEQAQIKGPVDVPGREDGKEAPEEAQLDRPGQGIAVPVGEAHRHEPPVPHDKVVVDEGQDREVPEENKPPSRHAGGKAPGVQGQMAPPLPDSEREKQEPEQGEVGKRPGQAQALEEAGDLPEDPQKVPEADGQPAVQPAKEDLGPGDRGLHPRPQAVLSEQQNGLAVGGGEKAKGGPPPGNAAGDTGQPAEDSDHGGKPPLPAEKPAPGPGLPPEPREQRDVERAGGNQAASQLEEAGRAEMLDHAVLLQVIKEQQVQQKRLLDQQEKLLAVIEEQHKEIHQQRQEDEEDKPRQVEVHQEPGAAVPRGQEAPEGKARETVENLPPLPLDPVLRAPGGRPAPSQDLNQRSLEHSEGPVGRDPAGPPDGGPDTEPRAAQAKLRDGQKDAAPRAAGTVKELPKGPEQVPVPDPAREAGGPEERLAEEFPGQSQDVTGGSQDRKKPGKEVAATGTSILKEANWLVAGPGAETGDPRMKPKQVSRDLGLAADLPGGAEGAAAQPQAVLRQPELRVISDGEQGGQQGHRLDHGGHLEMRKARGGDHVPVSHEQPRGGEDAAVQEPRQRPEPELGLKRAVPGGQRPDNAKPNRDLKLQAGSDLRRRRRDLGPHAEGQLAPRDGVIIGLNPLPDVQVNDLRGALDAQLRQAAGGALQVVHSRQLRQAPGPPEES
UniProt Q96SB4, sequence (Q96SB4 whole entry, looked up): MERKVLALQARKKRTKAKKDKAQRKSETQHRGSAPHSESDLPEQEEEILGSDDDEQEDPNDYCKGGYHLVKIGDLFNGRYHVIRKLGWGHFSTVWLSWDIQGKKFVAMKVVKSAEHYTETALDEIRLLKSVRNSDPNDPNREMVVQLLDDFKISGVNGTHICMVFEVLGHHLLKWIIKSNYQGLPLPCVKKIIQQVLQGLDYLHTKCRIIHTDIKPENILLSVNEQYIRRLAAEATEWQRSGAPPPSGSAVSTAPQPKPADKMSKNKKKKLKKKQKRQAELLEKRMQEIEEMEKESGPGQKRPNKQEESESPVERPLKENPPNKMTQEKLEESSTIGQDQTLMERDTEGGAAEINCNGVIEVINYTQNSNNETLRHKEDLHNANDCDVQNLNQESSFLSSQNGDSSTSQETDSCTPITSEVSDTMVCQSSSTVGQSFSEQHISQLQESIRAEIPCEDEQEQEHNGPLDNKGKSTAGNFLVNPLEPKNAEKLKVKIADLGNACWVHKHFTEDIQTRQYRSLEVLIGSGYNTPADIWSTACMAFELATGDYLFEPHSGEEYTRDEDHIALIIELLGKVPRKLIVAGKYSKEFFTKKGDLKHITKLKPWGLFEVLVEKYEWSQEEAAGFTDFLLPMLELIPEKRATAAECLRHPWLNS
UniProt Q13148, sequence (Q13148 whole entry, looked up): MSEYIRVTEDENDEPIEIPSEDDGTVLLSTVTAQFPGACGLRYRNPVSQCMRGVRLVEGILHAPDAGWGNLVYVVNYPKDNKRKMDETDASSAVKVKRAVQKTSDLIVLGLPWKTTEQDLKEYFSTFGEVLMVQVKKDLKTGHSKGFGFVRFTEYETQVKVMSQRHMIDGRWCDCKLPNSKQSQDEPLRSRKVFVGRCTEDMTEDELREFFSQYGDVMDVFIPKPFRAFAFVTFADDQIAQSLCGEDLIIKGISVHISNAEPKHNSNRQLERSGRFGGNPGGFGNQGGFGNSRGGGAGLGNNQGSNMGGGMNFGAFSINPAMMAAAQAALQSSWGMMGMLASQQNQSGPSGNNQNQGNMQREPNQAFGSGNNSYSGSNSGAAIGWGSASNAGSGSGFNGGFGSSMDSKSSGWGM
UniProt Q9BWW4, sequence (Q9BWW4 whole entry, looked up): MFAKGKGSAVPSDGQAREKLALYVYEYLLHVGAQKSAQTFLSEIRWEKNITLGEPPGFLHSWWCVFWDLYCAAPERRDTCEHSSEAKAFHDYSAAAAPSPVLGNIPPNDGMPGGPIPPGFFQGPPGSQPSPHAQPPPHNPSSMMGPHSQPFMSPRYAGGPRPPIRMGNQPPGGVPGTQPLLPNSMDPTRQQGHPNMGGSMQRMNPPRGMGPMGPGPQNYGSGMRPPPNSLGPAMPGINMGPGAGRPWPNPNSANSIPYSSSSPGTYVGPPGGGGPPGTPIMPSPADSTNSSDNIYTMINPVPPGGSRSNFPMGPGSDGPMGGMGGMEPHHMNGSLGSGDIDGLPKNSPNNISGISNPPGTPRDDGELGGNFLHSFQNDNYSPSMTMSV
UniProt Q8NB90, sequence (Q8NB90 whole entry, looked up): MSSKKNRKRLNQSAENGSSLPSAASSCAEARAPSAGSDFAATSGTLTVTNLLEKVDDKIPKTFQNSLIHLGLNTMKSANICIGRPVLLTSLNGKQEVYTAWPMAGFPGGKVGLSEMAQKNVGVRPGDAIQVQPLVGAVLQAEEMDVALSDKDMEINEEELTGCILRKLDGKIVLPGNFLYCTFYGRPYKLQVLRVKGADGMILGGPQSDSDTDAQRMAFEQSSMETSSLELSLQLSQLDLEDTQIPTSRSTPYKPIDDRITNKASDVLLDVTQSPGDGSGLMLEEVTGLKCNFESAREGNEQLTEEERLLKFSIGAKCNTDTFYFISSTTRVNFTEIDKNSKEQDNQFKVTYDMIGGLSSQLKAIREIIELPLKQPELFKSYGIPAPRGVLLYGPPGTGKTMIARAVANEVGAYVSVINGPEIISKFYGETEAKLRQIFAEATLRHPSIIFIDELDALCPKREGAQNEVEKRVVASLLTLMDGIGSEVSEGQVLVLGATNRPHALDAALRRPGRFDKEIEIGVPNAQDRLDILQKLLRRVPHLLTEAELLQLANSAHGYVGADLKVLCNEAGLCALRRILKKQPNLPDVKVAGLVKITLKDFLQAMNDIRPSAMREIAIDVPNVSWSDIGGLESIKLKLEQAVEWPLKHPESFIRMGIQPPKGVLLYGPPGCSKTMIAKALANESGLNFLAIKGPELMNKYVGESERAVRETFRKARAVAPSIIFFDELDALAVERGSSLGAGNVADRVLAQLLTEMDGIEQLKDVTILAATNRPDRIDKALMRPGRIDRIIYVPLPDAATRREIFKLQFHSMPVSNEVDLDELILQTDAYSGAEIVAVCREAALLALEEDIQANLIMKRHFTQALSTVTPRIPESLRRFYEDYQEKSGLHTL
UniProt Q96DW6, sequence (Q96DW6 whole entry, looked up): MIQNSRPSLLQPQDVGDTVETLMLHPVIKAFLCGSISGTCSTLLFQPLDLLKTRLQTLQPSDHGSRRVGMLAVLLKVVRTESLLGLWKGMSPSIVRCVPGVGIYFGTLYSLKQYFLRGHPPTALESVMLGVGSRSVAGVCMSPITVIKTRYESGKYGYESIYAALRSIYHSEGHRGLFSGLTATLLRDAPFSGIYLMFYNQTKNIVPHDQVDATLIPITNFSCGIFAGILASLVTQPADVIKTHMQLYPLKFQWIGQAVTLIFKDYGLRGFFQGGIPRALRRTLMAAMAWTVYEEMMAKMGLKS
UniProt Q13586, sequence (Q13586 whole entry, looked up): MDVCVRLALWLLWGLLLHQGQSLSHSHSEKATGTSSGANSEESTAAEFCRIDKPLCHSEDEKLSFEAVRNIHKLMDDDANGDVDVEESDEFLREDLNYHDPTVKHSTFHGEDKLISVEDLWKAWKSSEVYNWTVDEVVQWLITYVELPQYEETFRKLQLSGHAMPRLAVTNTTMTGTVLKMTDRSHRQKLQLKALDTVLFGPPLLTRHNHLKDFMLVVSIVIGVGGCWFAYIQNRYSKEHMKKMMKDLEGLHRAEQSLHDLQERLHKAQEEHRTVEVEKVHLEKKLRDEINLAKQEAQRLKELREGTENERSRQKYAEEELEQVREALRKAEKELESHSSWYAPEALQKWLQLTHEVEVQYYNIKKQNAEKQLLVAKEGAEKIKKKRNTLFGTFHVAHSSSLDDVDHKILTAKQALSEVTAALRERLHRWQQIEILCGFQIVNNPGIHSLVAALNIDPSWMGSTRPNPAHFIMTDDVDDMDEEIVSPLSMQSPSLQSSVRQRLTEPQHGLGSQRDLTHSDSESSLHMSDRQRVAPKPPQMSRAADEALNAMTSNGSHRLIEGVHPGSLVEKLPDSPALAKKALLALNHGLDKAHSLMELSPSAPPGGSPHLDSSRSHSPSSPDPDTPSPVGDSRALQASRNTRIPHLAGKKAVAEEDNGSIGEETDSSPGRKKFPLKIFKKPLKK
UniProt Q8WVK7, sequence (Q8WVK7 whole entry, looked up): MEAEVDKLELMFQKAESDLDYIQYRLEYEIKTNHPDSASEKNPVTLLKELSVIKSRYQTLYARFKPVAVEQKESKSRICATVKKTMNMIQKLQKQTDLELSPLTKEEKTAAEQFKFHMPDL
UniProt Q9NYA1, sequence (Q9NYA1 whole entry, looked up): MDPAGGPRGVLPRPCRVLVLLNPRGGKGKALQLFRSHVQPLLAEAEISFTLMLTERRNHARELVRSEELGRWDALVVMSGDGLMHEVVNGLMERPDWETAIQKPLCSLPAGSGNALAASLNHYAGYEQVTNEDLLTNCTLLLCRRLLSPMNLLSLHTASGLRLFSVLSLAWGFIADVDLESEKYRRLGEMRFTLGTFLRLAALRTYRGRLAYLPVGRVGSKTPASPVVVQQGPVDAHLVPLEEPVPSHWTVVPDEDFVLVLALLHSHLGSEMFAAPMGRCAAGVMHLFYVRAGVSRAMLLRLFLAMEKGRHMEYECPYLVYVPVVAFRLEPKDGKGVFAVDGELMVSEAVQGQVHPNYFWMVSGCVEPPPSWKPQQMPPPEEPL

Target | log2 fold change (lapatinib) | log2 fold change (pictilisib) | log2 fold change (crizotinib) | log2 fold change [1] | log2 fold change (duvelisib) | log2 fold change (gandotinib) | log2 fold change (tozasertib) | log2 fold change (doramapimod) | log2 fold change (bafetinib) | log2 fold change [2] | log2 fold change (nilotinib) | log2 fold change [3] | log2 fold change (dasatinib) | log2 fold change [4] | log2 fold change [5] | log2 fold change (quisinostat) | log2 fold change (tipifarnib) | log2 fold change [6] | log2 fold change [7] | log2 fold change [8]
SKA2 (UniProt Q8WVK7) | 0.005 | -0.004 | 0.027 | 0.048 | -0.004 | -0.029 | 0.048 | -0.09 | -0.017 | 0.009 | -0.062 | 0.015 | 0.005 | 0.005 | 0.026 | 0.122 | -0.052 | -0.022 | 0.004 | -0.023
SMAP2 (UniProt Q8WU79) | -0.017 | -0.164 | 0.102 | 0.031 | -0.008 | -0.008 | 0.054 | -0.019 | 0.051 | -0.032 | -0.058 | 0.026 | -0.013 | 0.037 | 0.06 | 0.072 | -0.038 | 0.076 | 0.026 | 0.022
TARDBP (UniProt Q13148) | 0.002 | 0.145 | 0.018 | 0.005 | -0.045 | 0.115 | 0.022 | 0.282 | -0.055 | 0.044 | -0.146 | -0.079 | -0.005 | -0.051 | 0.007 | -0.087 | -0.554 (active) | 0.136 | 0.021 | 0.027
SULT1A1 (UniProt P50225) | 0.023 | -0.052 | -0.074 | -0.014 | -0.009 | -0.023 | -0.002 | -0.037 | -0.025 | 0.046 | 0.029 | -0.074 | 0.009 | -0.028 | -0.007 | -0.006 | -0.043 | 0.047 | 0.007 | -0.021
SMG1 (UniProt Q96Q15) | -0.025 | -0.05 | -0.019 | 0.002 | 0.003 | -0.105 | 0.024 | 0.015 | -0.057 | 0.049 | -0.029 | 0.026 | -0.021 | 0.038 | 0.006 | -0.05 | -0.028 | 0.061 | 0 | -0.032
SPHK1 isoform 2 (UniProt Q9NYA1) | -0.039 | 0.001 | -0.018 | -0.028 | 0.013 | 0.033 | 0.122 | 0.073 | -0.007 | -0.041 | 0.03 | -0.034 | -0.007 | -0.071 | 0.025 | 0.084 | -0.058 | -0.028 | -0.005 | 0.052
SND1 (UniProt Q7KZF4) | -0.008 | -0.012 | -0.034 | 0.077 | 0.008 | -0.108 | 0 | 0.034 | -0.028 | -0.009 | -0.008 | -0.011 | -0.028 | -0.024 | 0.038 | -0.033 | -0.003 | 0.05 | -0.007 | -0.017
SPATA5 (UniProt Q8NB90) | -0.017 | -0.009 | -0.046 | -0.027 | -0.015 | -0.13 | 0.02 | -0.017 | -0.05 | 0.034 | 0.001 | 0.006 | -0.052 | -0.002 | 0.011 | -0.023 | -0.002 | 0.03 | 0.001 | -0.064
SLC29A2 (UniProt Q14542) | -0.006 | 0.04 | -0.068 | -0.558 (active) | 0.083 | 0.159 | 0.035 | -0.023 | 0.045 | 0.146 | 0.083 | 0.095 | 0.029 | 0.058 | 0.037 | -0.242 | 0.048 | 0.088 | -0.037 | -0.021
SSBP3 (UniProt Q9BWW4) | 0.039 | -0.158 | 0.018 | -0.014 | 0.019 | -0.019 | -0.041 | 0.014 | -0.06 | 0.029 | -0.005 | 0.061 | -0.015 | 0.014 | 0.016 | 0.018 | 0.028 | -0.035 | -0.029 | -0.097
SLC25A38 (UniProt Q96DW6) | -0.093 | -0.026 | -0.044 | -0.072 | 0.173 | -0.055 | 0.391 (active) | -0.024 | -0.025 | 0.112 | -0.097 | -0.142 | 0.015 | -0.171 | 0.15 | -0.068 | -0.061 | -0.019 | -0.138 | 0.06
SLC38A10 (UniProt Q9HBR0) | 0.006 | -0.069 | 0.009 | -0.136 | 0.018 | 0.068 | -0.061 | -0.087 | -0.044 | 0.091 | 0.072 | -0.073 | -0.009 | 0.05 | -0.031 | -0.013 | 0.047 | -0.039 | 0.01 | 0.023
SRSF2 (UniProt Q01130) | 0.015 | -0.005 | 0.006 | -0.299 (active) | 0.061 | 0.079 | 0.026 | 0.05 | -0.016 | 0.109 | -0.038 | 0 | -0.003 | -0.029 | 0.033 | -0.056 | 0.01 | 0.002 | -0.008 | -0.01
SSNA1 (UniProt O43805) | 0.012 | -0.015 | 0.138 | 0.003 | -0.038 | 0.061 | 0.045 | 0.019 | -0.014 | -0.034 | -0.038 | 0.057 | -0.004 | -0.004 | -0.079 | 0.081 | 0.007 | -0.039 | 0.006 | 0.019
STIM1 (UniProt Q13586) | -0.056 | -0.028 | -0.053 | 0.145 | -0.007 | -0.095 | 0.032 | 0.044 | -0.056 | -0.037 | -0.031 | -0.019 | -0.03 | 0.001 | -0.027 | 0.023 | -0.012 | 0.009 | 0 | -0.031
SRPK1 (UniProt Q96SB4) | -0.006 | 0.008 | -0.089 | 0.1 | 0.025 | 0.17 | -0.016 | 0.233 | -0.028 | -0.054 | -0.002 | 0.069 | -0.01 | -0.03 | 0.017 | -0.108 | -0.03 | 0.283 (active) | -0.021 | -0.069
